From PubChem BioAssay (NCATS)
Inconclusive results are not listed. A call without a number means that no potency is given here. Calls of active or inactive are those of the source. The call rests on the fitted dose curve; in most records, active means well fitted curve in the direction sought with a large enough effect; inconclusive means small, poorly fitted or top-dose-only effect, or another doubt; inactive means no such curve, though single readings can be large; an effect the other way counts as inactive or inconclusive.

Assay: qHTS for inhibitors of adenylyl cyclases using a fission yeast platform: a pilot screen against the NCATS LOPAC library (AID 1347410)
Conditions: S. pombe CHP2027, fbp1-GFP fluorescence, 18 h, yeast expressing mammalian AC9 and human GNAS; series mostly up to 57.5 µM
In short: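 S. pombe CHP2027 (AC9-GNAS-PDE4D2) carrying a PKA-repressed fbp1-GFP reporter was exposed to LOPAC compounds (final up to 57 µM) for 18 h at 30C in the dark, in EMM with histidine, lysine and uracil; GFP gain-of-signal read by laser scanning cytometry.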

**Q.** For CNCCC=C1c2ccccc2CCc2ccccc21, which outcome is on record?
**A.** Its outcome is “inactive”.

**Q.** Which outcome does the source give for C[C@@H]1C(=O)NC2=Nc3cccc(Cl)c3CN21 here?
**A.** The outcome was “inactive”.

**Q.** For C[C@]12CC[C@@H]3c4ccc(O)cc4CC[C@H]3[C@@H]1CC[C@@H]2O, which outcome is on record?
**A.** Its outcome is “inactive”.

**Q.** With CC(C)C[C@H]1C(=O)N2CCC[C@H]2[C@]2(O)O[C@](NC(=O)[C@@H]3C=C4c5cccc6[nH]c(Br)c(c56)C[C@H]4N(C)C3)(C(C)C)C(=O)N12 as the compound, how does the outcome read?
**A.** The outcome was “inactive”.

**Q.** Which outcome does the source give for COc1cc2c(cc1O)CC[C@@H]1[C@@H]2CC[C@]2(C)[C@@H](O)CC[C@@H]12 here?
**A.** The outcome was “inactive”.

Assay: qHTS to identify inhibitors of the type 1 interferon - major histocompatibility complex class I in skeletal muscle: primary screen against the NCATS Mechanism Interrogation Plate v5.0 (MIPE) Libary (AID 1347411); further: nearly all actives have a fitted effect of over 65% in size; further: potency means the concentration at half of the fitted maximal effect
Conditions: iHSKM cells + IFN-b, HiBiT-tagged MHC-I luminescence, 24 h; series mostly up to 45.8 µM
In short: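 Cells were genome-edited human myoblasts carrying a HiBit tag on endogenous HLA-B. They were treated with IFN-beta (4.0 ng/ml) and titrated compounds (top 46 uM) for 24 hrs before lytic HiBiT detection.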

**Q.** For COc1c(C)c2c(c(O)c1C/C=C(\C)CCC(=O)O)C(=O)OC2, which Potency is on record?
**A.** Its Potency is “inactive”.

**Q.** For CC(=O)N(O)CCCCCNC(=O)CCC(=O)N(O)CCCCCNC(=O)CCC(=O)N(O)CCCCCN, which Potency is on record?
**A.** Its Potency is “inactive”.

**Q.** Which Potency does the source give for CC(=O)OCC(=O)[C@@]12OC(C)(C)O[C@@H]1C[C@H]1[C@@H]3C[C@H](F)C4=CC(=O)C=C[C@]4(C)[C@@]3(F)[C@@H](O)C[C@@]12C here?
**A.** The Potency was “inactive”.

**Q.** For COc1cccc2c1C(=O)c1c(O)c3c(c(O)c1C2=O)C[C@@](O)(C(=O)CO)C[C@@H]3O[C@H]1C[C@H](N)[C@H](O)[C@H](C)O1, which Potency is on record?
**A.** Its Potency is 829 nM (active).

**Q.** For C[C@]12C=CC(=O)C=C1CC[C@@H]1[C@@H]2[C@@H](O)C[C@@]2(C)[C@H]1CC[C@]2(O)C(=O)CO, which Potency is on record?
**A.** The Potency was “inactive”.

**Q.** Which Potency does the source give for CC1(C)O[C@@H]2C[C@H]3[C@@H]4C[C@H](F)C5=CC(=O)C=C[C@]5(C)[C@H]4[C@@H](O)C[C@]3(C)[C@]2(C(=O)CO)O1 here?
**A.** The Potency was “inactive”.

**Q.** For CN(C)CC/C=C1/c2ccccc2COc2ccc(CC(=O)O)cc21, which Potency is on record?
**A.** The Potency was “inactive”.

**Q.** With Nc1ccn([C@@H]2O[C@H](CO)[C@@H](O)C2(F)F)c(=O)n1 as the compound, how does the Potency read?
**A.** Its Potency is “inactive”.

**Q.** Which Potency does the source give for CC/C(=C(/CC)c1ccc(O)cc1)c1ccc(O)cc1 here?
**A.** Its Potency is “inactive”.

**Q.** With CC(=O)O[C@]1(C(C)=O)CC[C@H]2[C@@H]3C[C@H](C)C4=CC(=O)CC[C@]4(C)[C@H]3CC[C@@]21C as the compound, how does the Potency read?
**A.** The Potency was “inactive”.

**Q.** Which Potency does the source give for COC(=O)[C@@H]1CC2=CC(=O)CC[C@]2(C)[C@@]23O[C@@H]2C[C@@]2(C)[C@@H](CC[C@@]24CCC(=O)O4)[C@H]13 here?
**A.** The Potency was “inactive”.

**Q.** Which Potency does the source give for CC(=O)OCC(=O)[C@@]12N=C(C)O[C@@H]1C[C@H]1[C@@H]3CCC4=CC(=O)C=C[C@]4(C)[C@H]3[C@@H](O)C[C@@]12C here?
**A.** Its Potency is “inactive”.
